Test results reported in publication PMC4336329 (PLoS ONE, 2015).
Hit rate of the full screen: of about 310,000 compounds, about 14,000 (4.5%) showed an effect of 50% or more. Effects have a minus sign here. This is one part of a sample in which strong results are shown more often than they occur.

molecular target: human ether-à-go-go-related gene (hERG) potassium channel (human, UniProt Q12809); test: primary screen, population patch clamp on CHO cells stably expressing hERG; higher = less effect of the substance
Sequence (Q12809 whole entry, looked up): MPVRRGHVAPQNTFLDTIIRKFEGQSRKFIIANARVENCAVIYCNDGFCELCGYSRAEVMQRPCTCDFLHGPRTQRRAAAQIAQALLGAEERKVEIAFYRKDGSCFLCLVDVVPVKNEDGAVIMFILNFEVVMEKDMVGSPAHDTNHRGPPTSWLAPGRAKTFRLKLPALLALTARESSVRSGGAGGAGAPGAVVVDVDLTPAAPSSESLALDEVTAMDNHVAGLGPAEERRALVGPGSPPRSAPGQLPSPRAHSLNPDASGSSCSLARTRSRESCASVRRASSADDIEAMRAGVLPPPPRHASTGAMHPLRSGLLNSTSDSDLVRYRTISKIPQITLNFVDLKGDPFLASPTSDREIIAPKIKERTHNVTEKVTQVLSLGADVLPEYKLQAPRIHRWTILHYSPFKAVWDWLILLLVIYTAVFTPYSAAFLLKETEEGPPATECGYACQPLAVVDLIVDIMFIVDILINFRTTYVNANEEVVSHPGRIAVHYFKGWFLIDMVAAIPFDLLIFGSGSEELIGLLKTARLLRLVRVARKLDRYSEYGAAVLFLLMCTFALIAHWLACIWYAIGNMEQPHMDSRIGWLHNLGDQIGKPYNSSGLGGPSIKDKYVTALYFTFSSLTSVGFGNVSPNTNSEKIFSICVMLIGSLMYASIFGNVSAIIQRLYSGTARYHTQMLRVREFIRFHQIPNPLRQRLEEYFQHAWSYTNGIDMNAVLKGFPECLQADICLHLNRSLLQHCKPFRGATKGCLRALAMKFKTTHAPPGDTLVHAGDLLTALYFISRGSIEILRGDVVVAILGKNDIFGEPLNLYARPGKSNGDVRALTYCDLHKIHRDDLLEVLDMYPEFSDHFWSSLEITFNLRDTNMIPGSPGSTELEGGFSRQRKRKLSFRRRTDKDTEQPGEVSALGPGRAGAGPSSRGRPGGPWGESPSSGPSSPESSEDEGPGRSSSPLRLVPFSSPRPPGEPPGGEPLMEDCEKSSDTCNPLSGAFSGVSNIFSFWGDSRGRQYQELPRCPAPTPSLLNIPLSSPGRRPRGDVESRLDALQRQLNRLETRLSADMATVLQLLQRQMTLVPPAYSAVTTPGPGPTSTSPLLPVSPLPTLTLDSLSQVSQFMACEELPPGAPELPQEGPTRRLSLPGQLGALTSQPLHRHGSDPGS
Protocol: Briefly, Chinese hamster ovary (CHO) cells stably expressing the hERG channel were dislodged from tissue culture flasks and dispensed into PPC plates. […] During the recording, background leak currents were estimated by a 100 ms step to -80 mV from an initial holding potential of -70 mV and subtracted from the subsequent current measurement. The campaign was conducted in two phases using slight differences in recording protocol. In the first phase, the initial voltage pulse used a 100 ms step to -30 mV from a holding potential of -70 mV, a 2 s conditioning step to +25 mV, and a 2 s test step to -30 mV. During the second phase of the screen, the potential during the conditioning step was raised to +45 mV. In both phases of the campaign, a secondary voltage pulse was applied using the same parameters as the second phase initial pulse. The initial and secondary pulses were applied in the absence of compound, and upon application of 1 μM and 10 μM test concentrations. […]
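Also: peak tail current of the secondary pulse compared with the same well before compound.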

Row | SMILES | hERG current change (%, negative = inhibition) at 10uM [%]
1 | CC(C)Cc1nnc(NC(=O)CN2C(=O)NC3(CCCC3)C2=O)s1 | -9.22
2 | COc1ccccc1CNC(=O)COc1ccc(C)nc1[N+](=O)[O-] | 18.3
3 | O=[N+]([O-])c1ccc(SCCc2ccncc2)cc1 | -63.7
4 | O=C(OCC(=O)c1ccc([N+](=O)[O-])cc1)/C(=C/c1ccc(Cl)cc1)NC(=O)c1ccccc1 | -63.3
5 | O=C(NCc1ccccc1)C1CCCN(S(=O)(=O)c2ccc(Br)cc2)C1 (stereo not drawn) | 23.4
6 | CC(Sc1nnnn1-c1ccc(O)cc1)C(=O)NC1CCCCC1C (stereo not drawn) | -9.23
7 | C=CCn1c(SCn2nnc3ccccc3c2=O)nc2scc(-c3cccs3)c2c1=O | -5.21
8 | O=C(CN1CCN(C(=O)c2ccco2)CC1)Nc1ccc(F)cc1F | -49.6
9 | CCCCCCC(=O)Nc1ccc(C(=O)N2CCCC2)cc1 | 0.864
10 | COc1ccc(S(=O)(=O)N(C)CC(=O)NCc2ccc3c(c2)OCO3)cc1 | -8.31
11 | COc1ccccc1-c1nc(S(=O)(=O)c2ccccc2)c(N2CCCCC2)o1 | 14.4
12 | CN(C)CCCN(C(=O)c1ccc(S(=O)(=O)N2CCCc3ccccc32)cc1)c1nc2ccc(F)cc2s1.Cl | -17.1
13 | CC1CCCN(c2nc(NCc3ccco3)nc(N)c2[N+](=O)[O-])C1 (stereo not drawn) | -54.3
14 | CC1CCN(C(=O)CSc2nc3ccccc3c(=O)n2Cc2ccc3c(c2)OCO3)CC1 | -13.6
15 | C/C(=N\Nc1cc(N2CCOCC2)nc(C)n1)c1ccc(F)cc1 | -12
16 | COc1ccccc1Nc1nc(N)nc(CSC(=S)N2CCOCC2)n1 | -9.92
17 | O=C(NCCOc1ccc2ccccc2c1)c1cncc(Br)c1 | 3.79
18 | O=C(O)c1ccccc1CSc1nnnn1-c1ccccc1 | 12.6
19 | O=C(CCC1CCCN(Cc2ccncc2)C1)NCc1ccc(F)c(F)c1 (stereo not drawn) | -13.6
20 | COC(=O)C(C#N)c1nc2ccccc2nc1N1CCCC1 (stereo not drawn) | -0.357
21 | O=c1c2ccccc2nc(Cc2ccccc2)n1-c1ccccc1 | -20.9
22 | O=C(/C=C/c1ccccc1)NC1CC2CCCC(C1)N2Cc1ccccc1 (stereo not drawn) | -69.7
23 | CCOC(=O)CN1C(=O)S/C(=C/c2ccc(C)o2)C1=O | -72.7
24 | O=C(c1ccc(CS(=O)Cc2ccc(Cl)cc2)o1)N1CCN(c2ccccc2F)CC1 (stereo not drawn) | -55.8

Row | SMILES | hERG current change (%, negative = inhibition) at 10uM [%]
25 | CCOC(=O)c1cc(S(=O)(=O)N(C)Cc2ccccc2)cn1C | -11.7
26 | N#Cc1ccsc1NC(=O)c1ccccn1 | -4.67
27 | COc1cc(CO)ccc1Oc1nc2ccccc2n2cnnc12 | 10.7
28 | COc1cc(C(=S)N2CCCC2)ccc1O | 18.6
29 | O=C(NNC1CC(=O)N(c2ccc3c(c2)OCCO3)C1=O)c1ccc(Cl)cc1 (stereo not drawn) | 10.1
30 | O=C(O)C(=O)O.c1ccc(-c2ccccc2OCCCN2CCCC2)cc1 | -65
31 | C=CCn1c(SCC(=O)N2CCc3ccccc3C2)nc2sc(C)cc2c1=O | -7.46
32 | CCN(CC)c1ccc(C(=O)OCC(=O)Nc2ccc3[nH]c(=O)[nH]c3c2)cc1 | 5.58
33 | O=S(=O)(NC1CCCCCC1)c1cccc2cccnc12 | 5.29
34 | CCCCC1(C)NC(=S)N2N1C(=S)NC2(C)CCCC (stereo not drawn) | 15.1
35 | COc1ccc(C)cc1NC(=O)CNc1ccccc1CN(C)C1CCCCC1 | -19.6
36 | S=C(Nc1ccc(Br)cc1)N1CCN(C2CCCCC2)CC1 | -17.3
37 | CCOC(=O)CN1CC23C=CC(O2)C(C(=O)NCCc2ccccc2)C3C1=O (stereo not drawn) | 6.73
38 | N=C1C(c2nc3ccccc3[nH]2)=C(O)CN1NC(=O)c1c[nH]c2ccccc12 | 17
39 | CCN1C(=O)CC(C(=O)Nc2ccc(F)cc2)SC1=Nc1ccc2c(c1)OCO2 (stereo not drawn) | -13.5
40 | CC1CCCCC1NC(=O)CCNC(=O)N1CC(=O)Nc2ccccc21 (stereo not drawn) | 10.5
41 | N=c1c2c3c(sc2nc2n1CCCCC2)CCCC3 | -45.2
42 | CC(=O)Nc1cccc(OCc2cnc(Cl)s2)c1 | 11.4
43 | CSc1ccccc1OCc1cc(C(=O)N2CCC(c3ccncc3)CC2)no1 | -58.5
44 | Cc1ccc(S(=O)(=O)N2CCOC23CCN(C(=O)c2cc(Cl)ccc2Cl)CC3)cc1 | -47.6
45 | CCOC(=O)C1=C(C)NC(=O)/C1=C\N(C)C | 19
46 | CN(C)S(=O)(=O)c1ccc(N2CCCC2)c(C(=O)NCc2ccc(Cl)cc2)c1 | -68.5
47 | O=C(NC(Cc1ccccc1)C(=O)O)/C(=C\c1cccc([N+](=O)[O-])c1)NC(=O)c1ccco1 (stereo not drawn) | 28.4
48 | CN1CCN(C(=O)C2CCN(S(=O)(=O)c3ccc(F)cc3)CC2)CC1 | 5.18

Row | SMILES | hERG current change (%, negative = inhibition) at 10uM [%]
49 | O=C(NCC1CCCO1)c1cnn2c(C(F)F)cc(C3CC3)nc12 (stereo not drawn) | -2.7
50 | C=CCn1cc(CN2CCC(C(=O)Nc3cccc(-c4cccc(Cl)c4)c3)CC2)c(C)n1 | -71.5
51 | CCC(C)NC(=O)CS(=O)Cc1nc(-c2cccc(OC)c2)oc1C (stereo not drawn) | 2.84
52 | CCN(CC)C(=O)C1CCN(Cc2ccc(OCc3ccccc3)c(OC)c2)CC1.O=C(O)C(=O)O | -32
53 | Cl.O=C(COc1ccccc1)N1CCN(CC(O)COc2ccccc2)CC1 (stereo not drawn) | -50.8
54 | Cl.O=C(O)CCCCCNc1nc(-c2ccccc2)nc2ccccc12 | 3.35
55 | CCc1cccc(CC)c1C(OC(C)=O)c1cccnc1 (stereo not drawn) | -0.238
56 | O=C(C1CCN(S(=O)(=O)c2cccnc2)CC1)N1CCN(c2ccc(Cl)cc2)CC1 | -56.2
57 | Br.CC(=O)c1ccc(N2Cc3ccccc3C3(CCOCC3)C2=N)cc1 | -57.5
58 | CCOCCCn1c(=N)c(S(=O)(=O)c2ccc(C)cc2)cc2c(=O)n3cc(C)ccc3nc21 | 11.6
59 | CC(OC(=O)Cn1cnc2c1c(=O)n(C)c(=O)n2C)C(=O)NCc1ccccc1 (stereo not drawn) | 3.36
60 | O=C(C1CCCN(c2nnc(-n3cccc3)s2)C1)N1CCN(c2ccccc2)CC1 (stereo not drawn) | -47
61 | CN(Cc1nc2ccccc2c(=O)[nH]1)CC(O)COCc1ccco1 (stereo not drawn) | -13.9
62 | CCOC(=O)c1c(NC(=O)COC(=O)CCOc2ccc(OCC)cc2)sc(C(=O)N(C)C)c1C | -8.87
63 | Cc1ccc2nc3c(c(N)c2c1)CCN3c1ccccc1.O=C(O)C(=O)O | -35.4
64 | CCOC(=O)C(NC(=O)c1cccnc1)(Nc1cccc(C)n1)C(F)(F)F (stereo not drawn) | 1.24
65 | CCOc1ccc(OCC)c(NC(=O)CN2CCN(c3ccc(C)cc3C)CC2)c1.Cl | -0.937
66 | CCc1ccccc1NC(=O)COc1ccc2c(c1)OCO2 | -4.6
67 | O=C(CN1C(=O)c2cccc3cccc1c23)NCc1cccnc1 | 2.05
68 | Cc1cccc(C)c1OCc1cc(C(=O)N2CCN3CCCC3C2)no1 (stereo not drawn) | -19.5
69 | CCOc1ccc2nc(Cl)c(C3CC(c4ccco4)=NN3S(C)(=O)=O)cc2c1 (stereo not drawn) | -41.1
70 | Cc1cccc(N/C=C/C(=C(C#N)C#N)N(C)C)c1 | -24.5
71 | CC12CCC(=O)N1c1ccccc1C(=O)N2c1ccccc1 (stereo not drawn) | -9.9
72 | CC1CC(C)CN(C(=O)CSc2nc(Cc3cccs3)nc3ccccc23)C1 (stereo not drawn) | -13

Row | SMILES | hERG current change (%, negative = inhibition) at 10uM [%]
73 | CCn1c(=S)sc2c(=O)n(-c3ccccc3)c(SC)nc21 | -11.2
74 | COc1ccccc1CN1CCC(n2nccc2NC(=O)c2ccccc2Cl)CC1 | -76.2
75 | Cc1cc(N2CCN(C(=O)c3ccco3)CC2)n2ncnc2n1 | -30.3
76 | Nc1c(N(Cc2ccco2)C(=O)COc2ccccc2F)c(=O)[nH]c(=O)n1Cc1ccccc1 | 0.883
77 | Nc1nc(Cl)cc(Sc2ccc3ccccc3c2)n1 | 14.1
78 | CCc1nnc(NC(=O)CN2CCN(Cc3cccc(Cl)c3)CC2)s1 | -8.15
79 | CCc1ccc2nc3nc(C)cc(C)c3c(N)c2c1 | 1.12
80 | Cc1ccc(-n2cc(CNCCCn3cccn3)c(-c3cccc(C)c3)n2)cc1 | -71.6
81 | COc1cccc(C(c2nnnn2Cc2ccccc2)N2CCN(C3CCCC3)CC2)c1OC.Cl (stereo not drawn) | -32
82 | O=c1[nH]c(CN2CCN(S(=O)(=O)c3ccc(Cl)cc3)CC2)nc2cc(Cl)ccc12 | -11.8
83 | O=C(/C=C/c1cccc([N+](=O)[O-])c1)N1CCN(c2ccccc2F)CC1 | -38.9
84 | OC(COc1ccc2ccccc2c1)CN1CCCC1 (stereo not drawn) | -19.1
85 | COc1cccc(N2CCc3c(C)nc4ccc(Cl)cc4c32)c1 | -72.9
86 | CCOC(=O)C1(CCc2ccccc2)CCN(Cc2csc(C(C)=O)c2)CC1 | -74.8
87 | COCC1CCCCN1C(=O)C1CCN(c2nc(-c3ccccc3)nc3c2CCC3)CC1 (stereo not drawn) | -29.2
88 | COCCOC(=O)c1cc(C(=O)c2cc(F)ccc2O)coc1=N | 9.29
89 | CC(=O)c1cn(-c2ccc(Cl)cc2)c(=O)n(Cc2ccc(F)cc2)c1=O | 1.04
90 | Cc1ccc2c(c1)NC(=O)C(CC(=O)NCCN(C)C)O2 (stereo not drawn) | -2.42
91 | Cc1ccc(CNC(=O)CNC(=O)c2ccc(Br)o2)cc1 | 5.03
92 | Cc1cc2ncn(CC(C)C)c2cc1C | -3.79
93 | CC#CC(=O)NC1CCCN(C2Cc3ccccc3C2)C1 (stereo not drawn) | -18.7
